MazEF act = activators of E. coli MazEF toxin-antitoxin RNase | P0AE70 | activation, % at 20 µM | AID 504720 | 0.32% of 350,000 active | FAM/BHQ RNA-DNA oligo cleavage fluorescence, 5 h; in the data active = activation above about 50%
Target sequence (P0AE70 whole entry, looked up): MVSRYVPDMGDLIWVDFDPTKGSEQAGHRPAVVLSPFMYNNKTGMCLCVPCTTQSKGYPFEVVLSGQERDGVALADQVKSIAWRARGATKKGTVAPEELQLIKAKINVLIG
Anthrax LF prot = inhibitors of Bacillus anthracis lethal factor protease; P15917; multiplex microsphere protease cleavage assay, LF; inhibition, % at 10 µM; 0.12% of 360,000 active
BoNT F protease = BoNT F light chain protease inhibition; Multiplex microsphere protease cleavage assay, flow cytometry; inhibition, % at 10 µM; 0.22% of 360,000 active; AID 588497; in the data active = inhibition above about 35%, passing the limit was not always enough; inconclusive = no clear call, values can overlap the other calls
Autofluor counter = compound fluorescence in toxin protease inhibitor counterscreen. fluorescence intensity (no concentration beside the values). 3.1% of 360,000 active. compound autofluorescence counterscreen, microsphere flow cytometry; hits give high values. AID 624483; in the data active = fluorescence intensity above about 16000; inconclusive = no clear call, values can overlap the other calls
BoNT A protease = blocks Botulinum neurotoxin A light chain protease. 0.17% of 360,000 active. multiplex microsphere protease substrate cleavage, flow cytometry. inhibition, % at 10 µM
Large screens that a line does not name were inactive. Only some compounds are listed: those with a hit (about 3.7% of all), similar ones and a draw of the others. Cut-off read from the data, not from the text of the source, unless noted: active = inhibition above about 30%; inconclusive = no clear call, values can overlap the other calls; inactive = below that.

COc1ccc2c(=O)cc(C(F)(F)C(F)(F)F)oc2c1	none
CCCCN(C(=O)Nc1ccc(Cl)cc1)C1CCN(C(C)=O)CC1	Autofluor counter 17864
CCOC(=O)c1sc(N)c(C#N)c1COC(=O)CNC(=O)c1cc(OC)c(OC)c(OC)c1	Autofluor counter 16372
CN1CCc2nc3sc(C#N)c(N)c3c(-c3cccs3)c2C1	Autofluor counter 19864
O=C(CSc1nnc(CNC(=O)c2ccco2)o1)Nc1nc2ccccc2s1	none
CCc1c(O)nc(SCC(=O)Nc2ccc(OC)cc2)n(C2CCCCC2)c1=O	Autofluor counter 24511
CCCCn1c(=NC(C)=O)c(C#N)cc2c(=O)n3cccc(C)c3nc21	none
O=C(Nc1cccc(F)c1)N1CCN(C(=O)c2ccco2)CC1	none
COn1c(SCc2ccc(Cl)cc2)nc2ccccc2c1=O	Autofluor counter 22710, BoNT A protease inconclusive
O=C(NCCc1ccccn1)C(F)(F)C(F)(F)C(F)(F)C(F)(F)C(F)(F)C(F)F	none
CCC(=O)Nc1cc2c3c(c1)CCN3C(=O)CC2	none
COc1cccc(N2C(=NC(=O)CCC3CCCC3)SC3CS(=O)(=O)CC32)c1 (centres undefined)	none
CC(=O)c1c(C)cc(C)c(CSc2ccccn2)c1C	none
COc1ncnc2c1oc1nc(CC(C)C)c3c(c12)CC(C)(C)OC3	Autofluor counter 23399
COCCOC(=O)C1=C(C)NC(=O)NC1c1cn(-c2ccccc2)nc1-c1cccs1 (centres undefined)	none
Cc1cc(C)n2nc(C(=O)OCC(=O)NNC(=O)c3ccccc3)nc2n1	none
FC(F)(F)c1cnc(Sc2nnc(-c3cccs3)n2CC2CCCO2)c(Cl)c1 (centres undefined)	Autofluor counter 20185
O=C(Cc1ccccc1[N+](=O)[O-])Nc1ccc2c(c1)OCCO2	none
COC(=O)[C@H](CCSC)NC(=O)Cn1cc(C)c(=O)[nH]c1=O	none
Cn1cnnc1SCC(=O)Nc1ccc2nc(SCc3ccccc3Cl)sc2c1	Autofluor counter 25037, BoNT A protease inconclusive
Cc1cc(=O)oc2cc(OCC(=O)NCc3ccncc3)ccc12	none
COc1ccccc1CNC(=O)C1CCCN1S(=O)(=O)c1ccc2c(c1)C(C)(C)C(=O)N2C (centres undefined)	none (no result: MazEF act)
Cc1nnc2n1N=CC=C(c1ccccc1)S2	none
COc1cc(S(=O)(=O)Nc2c(C)cc(C)cc2C)ccc1Cl	Autofluor counter 17705
CC(=O)CSc1nc2ccc(Nc3nc(N4CCOCC4)nc(N4CCOCC4)n3)cc2s1	Autofluor counter 16232
COc1ccc(CN(C)C(=O)/C=C/c2ccc(S(=O)(=O)N3CCCCCC3)cc2)cc1	none
Nc1nncn1C(=O)CCCOc1ccccc1	none
COc1cccc(C2CC(c3ccccc3Cl)Nc3ncnn32)c1 (centres undefined)	Autofluor counter 18432
CC1(C)C[C@H]2C3=CCC4[C@@]5(C)CC[C@H](O)[C@@](C)(CO)C5CC[C@@]4(C)[C@]3(C)C[C@@H](O)[C@@]2(CO)[C@@H](O)[C@@H]1O (some centres undefined)	none
Cc1ccc(S(=O)(=O)N2CCN(S(=O)(=O)c3ccc(C)cc3)C2c2ccccc2)cc1	none
CS(=O)(=O)N(CC(=O)NC1CCCCC1)Cc1ccc(Cl)cc1	Autofluor counter 17256
Cn1c(-c2ccccc2)n[nH]c1=S	none
CCC1CCCCN1C(=O)N[C@@H](Cc1ccccc1)C(=O)O (some centres undefined)	Autofluor counter 23663
COC(=O)C1=C(C)N(C)C(=O)NC1c1cc(Cl)c(O)c(OC)c1 (centres undefined)	none
COC(=O)C1=C(C)NC(=O)CC1c1ccc(F)c(Br)c1 (centres undefined)	Autofluor counter 23452, BoNT A protease inconclusive
CCCn1nc2ccccc2c1P(=N)(N1CCOCC1)N1CCOCC1	Autofluor counter 20501, BoNT A protease inconclusive
COC(=O)C1=C(C)N(C)C(C)=C(C(=O)OC)C1c1ccccc1C	none
O=C(CN1C(=O)COc2ccccc21)N(Cc1ccccc1)Cc1ccccn1	Autofluor counter 22246, BoNT A protease inconclusive
O=C(COc1ccc(Cl)cc1Cl)NNC(=S)Nc1ccc(F)cc1	Autofluor counter 16581
Cc1ccc(-c2nc(CSCC(=O)NCCN3CCN(Cc4ccccc4)CC3)c(C)o2)cc1	Autofluor counter 17085
CCOc1ccc(C(c2c(O)nc(SC)n(C)c2=O)c2c(O)nc(SC)n(C)c2=O)cc1	Autofluor counter 22263
CCCc1cc(=O)[nH]c(SCc2cccc(C)c2)n1	Autofluor counter 23596, BoNT A protease inconclusive
O=C(NC1CCCCC1)N(Cc1cc2cc3c(cc2[nH]c1=O)OCCO3)CC1CCCO1 (centres undefined)	Autofluor counter 18971, BoNT A protease inconclusive
COc1ccc(-c2ccc(-c3noc(-c4ccccc4C)n3)c(OC)n2)cc1	none
COc1cc(NC(=O)C(C)(C)C)c(C(=O)OCC(=O)Nc2cc(C)on2)cc1OC	none
CC(NC(=O)CN(C)S(=O)(=O)c1cccc2nsnc12)c1ccccc1 (centres undefined)	MazEF act 97
O=C(O)c1ccc(CSc2nnc(-c3cccnc3)n2-c2ccc(Br)cc2)cc1	none
Cc1ccc(S(=O)(=O)N2CCCC2)cc1C(=O)NCc1ccccn1	none
Nc1cc(=O)nc(SCC(=O)N(C2CCCCC2)C2CCCCC2)n1-c1ccccc1	Autofluor counter 16646, BoNT A protease inconclusive
CCCOc1ccc(-c2nnc(-c3ccco3)o2)cc1	Autofluor counter 21565
O=C(c1ccc2c(=O)n(Cc3ccc4c(c3)OCO4)c(=O)[nH]c2c1)N1CCN(c2ccccc2)CC1	MazEF act 62.2
O=C(NCCc1ccccc1)c1ccc(-n2cnnn2)cc1	Autofluor counter 16633, BoNT A protease inconclusive
COc1ccc(C(=O)Nc2nc3ccccc3[nH]2)cc1OC	Autofluor counter 21383
CN1CCc2c(sc3c2C(=O)NC(c2ccccc2)N3)C1 (centres undefined)	none
O=C(c1ccc(S(=O)(=O)NCc2ccco2)cc1)N1CCCC1	none
COCCCNC(=O)c1ccc(-c2nc3ccccc3nc2-c2ccccc2)cc1	none
O=C1c2ccccc2C(=O)N1CCC#Cc1ccc2cc(CCCO)oc(=O)c2c1	none
CCOc1ccc(NC(=O)CSc2nc3ccsc3c(=O)n2CCCCCC(=O)O)cc1	none
Cc1onc(-c2ccccc2Cl)c1C(=O)Nc1ccc(OCC(=O)N2CCOCC2)cc1	Autofluor counter 16183
O=C(NCc1n[nH]c(=S)n1Cc1ccccc1)c1ccccc1	none
Cc1cc(NC(=O)c2cnn3c(C(F)(F)F)cc(-c4ccccc4)nc23)no1	none
COc1cccc(CN(CC(=O)NCC2CCCO2)C(=O)CNS(=O)(=O)c2ccccc2)c1 (centres undefined)	Autofluor counter 16841
COC(=O)CSc1nc2cc(OC)ccc2cc1C#N	MazEF act 202.8
COc1ccc(C2(c3ccc(OC)cc3)NC(=O)NC2=O)cc1	none
CCOC(=O)c1[nH]c2ccccc2c1NC(=O)c1ccc(S(=O)(=O)N2CCCCC2)cc1	none
COc1cccc(CNc2cccc3cccnc23)c1O	Autofluor counter 16704
O=C(NCC1CCCO1)c1cc2c(=O)[nH]c3ccccc3c2s1 (centres undefined)	none
O=C(N/N=C/C=C/c1ccccc1)NC1CCCCC1	none
CN(CC(=O)Nc1ccccc1Br)C(=O)CNC(=O)c1ccco1	none
O=c1cc(CN2CCN(Cc3ccccc3)CC2)c2cc(Cl)ccc2o1	none

Bioassay records as filed in PubChem BioAssay.
